# Measured values taken from PubChem BioAssay AID1159580 (chemical genetic matrix, 2015).
# The campaign covered roughly 5,500 compounds. About 2,000 (36%) were called active. Inconclusive results (about 18%) are left out. The list shows a part of the results. Values without a mark were called inactive. Cut-off read from the data, not from the text of the source: active = normalized growth mostly below about 0.91 (no sharp cut-off); inconclusive = no clear call, values can overlap the other calls; inactive = mostly above about 0.92.
# Test: chemical genetic growth profiling, strain panel (AID 1159580);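 note: tested at 20 µM; growth read once vehicle control cultures reached saturation at 30 °C; 1 = growth at the plate median or of vehicle wells; lower values mean less growth of the strain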
# Details: growth OD
smiles,measurement,setting,value
C1CCN2CC3CC(CN4CCCCC34)C2C1 (centres undefined),normalized growth,"S. cerevisiae deletion strains, locus YJR043C, strain POL32, hits give low values",1.02
same,normalized growth,"S. cerevisiae deletion strains, locus YJR075W, strain HOC1, hits give low values",1.01
same,normalized growth,"S. cerevisiae deletion strains, locus YKL009W, strain mrt4, hits give low values",1.02
same,normalized growth,"S. cerevisiae deletion strains, locus YKL068W, hits give low values",1.01
same,normalized growth,"S. cerevisiae deletion strains, locus YKL085W, strain MDH1 (second series), hits give low values",1
same,normalized growth,"S. cerevisiae deletion strains, locus YKL085W, strain MDH1, hits give low values",1
same,normalized growth,"S. cerevisiae deletion strains, locus YKL160W, strain elf1, hits give low values",0.991
same,normalized growth,"S. cerevisiae deletion strains, locus YKL190W, strain CNB1, hits give low values",1
same,normalized growth,"S. cerevisiae deletion strains, locus YKR001C, strain vps1, hits give low values",0.964
same,normalized growth,"S. cerevisiae deletion strains, locus YKR026C, strain gcn3, hits give low values",1.02
same,normalized growth,"S. cerevisiae deletion strains, locus YKR091W, strain srl3, hits give low values",1.01
same,normalized growth,"S. cerevisiae deletion strains, locus YLL001W, strain dnm1, hits give low values",1.04
same,normalized growth,"S. cerevisiae deletion strains, locus YLL026W, hits give low values",1.01
same,normalized growth,"S. cerevisiae deletion strains, locus YLL041C, strain sdh2, hits give low values",1.02
same,normalized growth,"S. cerevisiae deletion strains, locus YLR027C, strain aat2, hits give low values",1.01
same,normalized growth,"S. cerevisiae deletion strains, locus YLR039C, strain RIC1, hits give low values",1.04
same,normalized growth,"S. cerevisiae deletion strains, locus YLR058C, strain SHM2, hits give low values",1.02
same,normalized growth,"S. cerevisiae deletion strains, locus YLR102C, strain apc9, hits give low values",1.01
same,normalized growth,"S. cerevisiae deletion strains, locus YLR221C, strain rsa3, hits give low values",1.01
same,normalized growth,"S. cerevisiae deletion strains, locus YLR258W, strain gsy2, hits give low values",1.02
same,normalized growth,"S. cerevisiae deletion strains, locus YLR262C, strain YPT6 (second series), hits give low values",1
same,normalized growth,"S. cerevisiae deletion strains, locus YLR262C, strain YPT6, hits give low values",1.01
same,normalized growth,"S. cerevisiae deletion strains, locus YLR268W, strain sec22, hits give low values",0.894
same,normalized growth,"S. cerevisiae deletion strains, locus YLR320W, strain mms22, hits give low values",1.03
same,normalized growth,"S. cerevisiae deletion strains, locus YLR330W, strain CHS5, hits give low values",1.01
same,normalized growth,"S. cerevisiae deletion strains, locus YLR342W, strain FKS1 (second series), hits give low values",1.03
same,normalized growth,"S. cerevisiae deletion strains, locus YLR342W, strain FKS1, hits give low values",1.02
same,normalized growth,"S. cerevisiae deletion strains, locus YLR357W, strain rsc2, hits give low values",1.04
same,normalized growth,"S. cerevisiae deletion strains, locus YLR370C, strain arc18, hits give low values",1.02
same,normalized growth,"S. cerevisiae deletion strains, locus YLR371W, strain rom2, hits give low values",0.967
same,normalized growth,"S. cerevisiae deletion strains, locus YLR384C, strain iki3, hits give low values",1.02
same,normalized growth,"S. cerevisiae deletion strains, locus YLR418C, strain cdc73, hits give low values",0.811 (active)
same,normalized growth,"S. cerevisiae deletion strains, locus YML016C, strain PPZ1, hits give low values",1.01
same,normalized growth,"S. cerevisiae deletion strains, locus YML032C, strain rad52, hits give low values",1.03
same,normalized growth,"S. cerevisiae deletion strains, locus YML120C, strain ndi1, hits give low values",1.01
same,normalized growth,"S. cerevisiae deletion strains, locus YML124C, strain tub3, hits give low values",1.01
same,normalized growth,"S. cerevisiae deletion strains, locus YMR058W, strain fet3, hits give low values",1.02
same,normalized growth,"S. cerevisiae deletion strains, locus YMR078C, strain ctf18, hits give low values",1.02
same,normalized growth,"S. cerevisiae deletion strains, locus YMR125W, strain sto1, hits give low values",1.06
same,normalized growth,"S. cerevisiae deletion strains, locus YMR129W, hits give low values",1.03
same,normalized growth,"S. cerevisiae deletion strains, locus YMR205C, strain PFK2, hits give low values",1.04
same,normalized growth,"S. cerevisiae deletion strains, locus YMR223W, strain ubp8, hits give low values",0.909
same,normalized growth,"S. cerevisiae deletion strains, locus YMR231W, strain pep5, hits give low values",1.02
same,normalized growth,"S. cerevisiae deletion strains, locus YMR263W, strain SAP30, hits give low values",0.997
same,normalized growth,"S. cerevisiae deletion strains, locus YMR307W, strain GAS1, hits give low values",1.02
same,normalized growth,"S. cerevisiae deletion strains, locus YNL067W, strain RPL9B, hits give low values",0.988
same,normalized growth,"S. cerevisiae deletion strains, locus YNL071W, strain lat1, hits give low values",1.02
same,normalized growth,"S. cerevisiae deletion strains, locus YNL128W, strain TEP1, hits give low values",1.01
same,normalized growth,"S. cerevisiae deletion strains, locus YNL153C, strain GIM3, hits give low values",0.986
same,normalized growth,"S. cerevisiae deletion strains, locus YNL209W, strain ssb2, hits give low values",1.02
same,normalized growth,"S. cerevisiae deletion strains, locus YNL233W, strain BNI4, hits give low values",0.998
same,normalized growth,"S. cerevisiae deletion strains, locus YNL248C, strain rpa49, hits give low values",1.02
same,normalized growth,"S. cerevisiae deletion strains, locus YNL250W, strain rad50, hits give low values",1.03
same,normalized growth,"S. cerevisiae deletion strains, locus YNL271C, strain bni1, hits give low values",1.01
same,normalized growth,"S. cerevisiae deletion strains, locus YNL298W, strain CLA4, hits give low values",1.01
same,normalized growth,"S. cerevisiae deletion strains, locus YNL307C, strain MCK1, hits give low values",0.294 (active)
same,normalized growth,"S. cerevisiae deletion strains, locus YNL322C, strain KRE1 (second series), hits give low values",1.01
same,normalized growth,"S. cerevisiae deletion strains, locus YNL322C, strain KRE1, hits give low values",1.01
same,normalized growth,"S. cerevisiae deletion strains, locus YNR049C, strain mso1, hits give low values",1.02
same,normalized growth,"S. cerevisiae deletion strains, locus YNR052C, strain pop2, hits give low values",1.02
same,normalized growth,"S. cerevisiae deletion strains, locus YOL006C, strain TOP1, hits give low values",1.03
same,normalized growth,"S. cerevisiae deletion strains, locus YOL012C, strain htz1",0.345
same,normalized growth,"S. cerevisiae deletion strains, locus YOL147C, strain pex11, hits give low values",1.01
same,normalized growth,"S. cerevisiae deletion strains, locus YOR001W, strain rrp6, hits give low values",1.01
same,normalized growth,"S. cerevisiae deletion strains, locus YOR061W, strain CKA2, hits give low values",1.01
same,normalized growth,"S. cerevisiae deletion strains, locus YOR069W, strain VPS5, hits give low values",1.01
same,normalized growth,"S. cerevisiae deletion strains, locus YOR070C, strain gyp1, hits give low values",1.02
same,normalized growth,"S. cerevisiae deletion strains, locus YOR080W, strain dia2, hits give low values",1.02
same,normalized growth,"S. cerevisiae deletion strains, locus YOR083W, strain WHI5, hits give low values",0.99
same,normalized growth,"S. cerevisiae deletion strains, locus YOR106W, strain vam3, hits give low values",1
same,normalized growth,"S. cerevisiae deletion strains, locus YOR136W, strain idh2, hits give low values",0.961
same,normalized growth,"S. cerevisiae deletion strains, locus YOR144C, strain elg1, hits give low values",1.01
same,normalized growth,"S. cerevisiae deletion strains, locus YOR184W, strain ser1, hits give low values",0.959
same,normalized growth,"S. cerevisiae deletion strains, locus YOR265W, strain rbl2, hits give low values",1.02
same,normalized growth,"S. cerevisiae deletion strains, locus YOR270C, strain vph1, hits give low values",1.03
same,normalized growth,"S. cerevisiae deletion strains, locus YOR290C, strain snf2, hits give low values",0.985
same,normalized growth,"S. cerevisiae deletion strains, locus YOR316C, strain cot1, hits give low values",1.01
same,normalized growth,"S. cerevisiae deletion strains, locus YPL051W, strain arl3, hits give low values",0.998
same,normalized growth,"S. cerevisiae deletion strains, locus YPL055C, strain LGE1, hits give low values",1
same,normalized growth,"S. cerevisiae deletion strains, locus YPL078C, strain atp4, hits give low values",1
same,normalized growth,"S. cerevisiae deletion strains, locus YPL106C, strain sse1, hits give low values",1.04
same,normalized growth,"S. cerevisiae deletion strains, locus YPL240C, strain hsp82, hits give low values",1.03
same,normalized growth,"S. cerevisiae deletion strains, locus YPL241C, strain CIN2, hits give low values",1.01
same,normalized growth,"S. cerevisiae deletion strains, locus YPR119W, strain clb2, hits give low values",1
same,normalized growth,"S. cerevisiae deletion strains, locus YPR141C, strain kar3, hits give low values",1.02
same,normalized growth,"S. cerevisiae deletion strains, locus YPR163C, strain tif3, hits give low values",0.873 (active)
same,normalized growth,"S. cerevisiae deletion strains, locus YPR167C, strain met16, hits give low values",0.992
same,normalized growth,"S. cerevisiae deletion strains, strain wtn01, hits give low values",0.863 (active)
same,normalized growth,"S. cerevisiae strains, strain wild type, hits give low values",1.01
